# Assay results: PubChem BioAssay AID720706 (Broad Institute, 2013)
# Hit rate of the full screen: of about 350,000 compounds, about 5,500 (1.6%) were called active.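 How the source made its calls: active means significant combined selectivity score with lowered wild-type GFP, culture density cut under 30%, mutant RFP and density less affected; inactive means any of these conditions unmet.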 What follows is part of a selection rich in actives, with near analogues and random picks from the rest.
# Experiment: reduced GFP signal of wild-type E. coli, primary screen, bacterial rRNA inhibitor project, GFP/RFP fluorescence, OD600, single point (AID 720706)
# Settings: E. coli WT GFP vs humanized-ribosome RFP mutants, 24 h; GFP signal change (wild-type ribosome): stronger effect = lower value, DMSO median 0, no signal -100; OD600 change: measured here: OD600 growth, DMSO median 0, no signal -100; RFP signal change: measured here: RFP humanized mutant strains, DMSO median 0, no signal -100, concentration not given here
SMILES,GFP signal change (wild-type ribosome),OD600 change,RFP signal change
CN1c2ccc(-c3ccccc3F)cc2[C@@H]2[C@@H](CCN2C(=O)CN2CCOCC2)[C@H]1CO,-2.46% (inactive),-0.94%,-0.302%
Cc1ccccc1S(=O)(=O)NC(=O)C1(C)CCN1C(=O)C1(c2ccc(Cl)cc2)CC1 (configuration not stated),-15.3% (active),13%,7.67%
O=C(Nc1cccc(-n2cnnn2)c1)c1cccnc1,1.1% (inactive),2.52%,0.952%
O=C(c1ccc(N2CCOCC2)c([N+](=O)[O-])c1)N1CCN(c2ccccc2F)CC1,-19.6% (inactive),-35.6%,-4.01%
Cc1cc(C)cc(OCC(=O)Nc2ccc(N3CCOCC3)cc2N2CCOCC2)c1,-2.33% (inactive),6.13%,0.039%
O=C(c1cccs1)N1CCC(c2nc3ccccc3s2)CC1,-27.6% (inactive),-25.9%,9.84%
CC(C)NC(=O)N[C@@H]1CC[C@H](CC(=O)NC2Cc3ccccc3C2)O[C@H]1CO,1.59% (inactive),0.47%,-1.63%
CC(=O)NC(c1ccccc1)c1nc(-c2ccccc2C)cs1 (configuration not stated),6.39% (inactive),1.11%,0.505%
COc1ccccc1OCCCC(=O)Nc1ccc2c(c1)OCCO2,-2.92% (inactive),-5.58%,-2.87%
CCC(CC)c1nnc(NC(=O)C2CCN(C(=O)c3ccco3)CC2)s1,-22.2% (active),-16.6%,-5.86%
CN1C(=O)c2cc(NC(=O)c3ccc(Cl)cc3)ccc2OC[C@H]2O[C@H](CC(=O)O)CC[C@H]21,1.69% (inactive),1.68%,-1.26%
CC(=O)Nc1ccc(C=Cc2ccc([N+](=O)[O-])cc2)cc1,2.45% (inactive),3.79%,-1.71%
O=C(NCc1nnnn1-c1ccc(Cl)cc1)c1ccc2c(c1)OCO2,5.87% (inactive),4.9%,-2.26%
CC1CN(C(=S)Nc2ccc(Br)cc2Cl)CC(C)O1 (configuration not stated),0.789% (inactive),0.865%,-2.8%
COc1cccc(C(=O)NCCSc2ccc(Br)cc2)c1,-49.8% (inactive),-75.8%,-16.7%
N#Cc1cccc(C(=O)NCC2CCN(C(=O)C(=O)c3cc4ccccc4o3)CC2)c1,-2.59% (inactive),-1.64%,-0.945%
CC(=O)N(C)C[C@@H]1Oc2cc(-c3cccnc3)ccc2S(=O)(=O)N([C@@H](C)CO)C[C@H]1C,0.257% (inactive),-3.4%,-4.17%
C=CCOC(=O)c1ccccc1C(=O)OCC=C,7.54% (inactive),7.92%,12%
Nc1nonc1-n1nnc(C(=O)N/N=C/c2ccc(Cl)cc2)c1-c1ccc2c(c1)OCO2,0.08% (inactive),0.681%,-3.98%
Cc1noc(C)c1S(=O)(=O)Nc1ccc2c(c1)C(=O)N([C@H](C)CO)C[C@H](C)[C@H](CN(C)S(=O)(=O)c1cn(C)cn1)OCCCC[C@@H](C)O2,-2.25% (inactive),-4.58%,-3.75%
COc1ccc([C@@H]2C/C=C\C[C@@H](c3ccc4c(c3)OCO4)NC(=O)CCC(=O)N2)c(OC)c1,-4.75% (inactive),-1.11%,0.958%
C[C@@H](NC(=O)C[C@@H]1CC[C@H]2[C@@H](COC[C@@H](O)CN2C(=O)Nc2cccc(F)c2)O1)c1ccccc1,-11.5% (inactive),-6.23%,5.17%

SMILES,GFP signal change (wild-type ribosome),OD600 change,RFP signal change
C[C@H]1CCCCO[C@H](CN(C)CC2CCCCC2)[C@@H](C)CN([C@@H](C)CO)C(=O)c2cc(NS(=O)(=O)c3ccc(Cl)cc3)ccc2O1,-56.3% (inactive),-77.3%,-17.5%
C=C1CCC(N(O)c2cc(C)on2)C(=C)CCC2C1CC2(C)C (configuration not stated),-20.5% (active),-3.66%,1.7%
CCCC#Cc1cnc2c(c1)C(=O)N([C@H](C)CO)C[C@H](C)[C@H](CN(C)S(=O)(=O)c1cn(C)cn1)O2,7.7% (inactive),7.52%,-1.55%
COc1ccc(NC(=O)N(C)C[C@@H]2OCCCC[C@@H](C)Oc3ccc(NS(C)(=O)=O)cc3C(=O)N([C@@H](C)CO)C[C@H]2C)cc1,-0.988% (inactive),-5.29%,0.0065%
C[C@@H]1CN([C@@H](C)CO)S(=O)(=O)c2ccc(C#C[C@@H](C)O)cc2O[C@@H]1CN(C)C(=O)Cc1ccccn1,3.39% (inactive),0.98%,-0.13%
O=C(CC1CC1)N1CC(=O)N2[C@H](CO)[C@H](c3ccc(C#Cc4ccc(F)cc4)cc3)[C@@H]2C1,-21.5% (inactive),-61.2%,15.4%
O=C(Nc1ccccc1Cl)Nc1cccc2cccnc12,-27.2% (active),-17.3%,-8.08%
COc1ccc2nc(NC(=O)NC3CCCCC3)sc2c1,-22.5% (active),-17.5%,7.27%
C/C=C/c1ccc([C@@H]2[C@@H](CO)N3C(=O)CN(C(=O)Nc4cccc(OC)c4)C[C@@H]23)cc1,-1.73% (inactive),-7.8%,3.44%
O=C(CN1CCCCC1)NC(=O)Nc1ccccc1F,20.5% (inactive),19.5%,2.38%
CCCNC(=O)N1[C@H](CO)[C@@H](c2ccc(-c3ccc(C(=O)N(C)C)cc3)cc2)[C@@H]1C#N,6.87% (inactive),16.3%,-2.83%
COCC#Cc1ccc([C@@H]2[C@@H](CO)N3CCCCN(C(=O)COC)C[C@@H]23)cc1,4.36% (inactive),1.27%,-1.64%
O=C1Oc2ccccc2C(=O)/C1=C/c1ccccc1O,-24% (active),-16.1%,-3.67%
C[C@@H]1CN([C@H](C)CO)C(=O)Cc2cc(NC(=O)C3CCCCC3)ccc2O[C@@H]1CN(C)Cc1ccc(C(F)(F)F)cc1,-2.69% (inactive),1.55%,2.15%
CCN(c1cccc(C)c1)S(=O)(=O)c1ccc(-c2coc(C)n2)cc1,-9.48% (inactive),-35%,-6.13%
C[C@@H]1CN([C@H](C)CO)C(=O)c2cc(NC(=O)Nc3ccccc3)ccc2O[C@@H](C)CCCCO[C@@H]1CN(C)S(=O)(=O)c1ccc(F)cc1,1.72% (inactive),-2.21%,-3.62%
CCOc1ccc(-c2nc(N)ncc2-c2ccccc2OC)c(O)c1,-28.9% (active),-3.55%,-5.66%
C[C@@H]1CN([C@H](C)CO)S(=O)(=O)c2ccc(C#CC(C)(C)O)cc2O[C@@H]1CN(C)Cc1ccccc1,1.3% (inactive),-3.23%,-1.75%
Brc1ccccc1CN1CCC(Cc2ccccc2)CC1,-24.7% (active),-12%,-3.42%
O=C(/C=C\c1cn(-c2ccccc2)nc1-c1cccs1)N1CCOCC1,-25.3% (active),-11.3%,-10.9%
CCC(=O)N1[C@@H](CO)[C@@H](c2ccccc2)C12CN(C(=O)Cc1ccccc1)C2,2.16% (inactive),3.77%,-0.755%
COc1cccc(NC(=O)COc2cccnc2[N+](=O)[O-])c1,2.25% (inactive),2.69%,-3.22%

SMILES,GFP signal change (wild-type ribosome),OD600 change,RFP signal change
COc1ccc(S(=O)(=O)Nc2ccc3c(c2)CC(=O)N([C@H](C)CO)C[C@H](C)[C@H](CN(C)Cc2ccc(C(F)(F)F)cc2)O3)cc1,-1.22% (inactive),-12.1%,0.965%
CO[C@H]1CN(C)C(=O)c2cc(NC(=O)c3cnccn3)ccc2OC[C@H](C)N(C(=O)C2CC2)C[C@H]1C,1% (inactive),-0.758%,-0.83%
CN(c1ccccc1)S(=O)(=O)c1ccc(C(=O)NCCc2ccccc2)cc1,-12.7% (inactive),-28.7%,-1.12%
Cc1onc(-c2ccccc2Cl)c1C(=O)OCc1nnc(-c2ccccc2)o1,-1.78% (inactive),-40.3%,-4.01%
CCCN(C)C[C@@H]1OCCCC[C@H](C)Oc2ccc(NS(=O)(=O)c3ccc(C)cc3)cc2C(=O)N([C@H](C)CO)C[C@@H]1C,-0.00475% (inactive),-4.83%,1.63%
COc1ccc(NC(=O)N(C)C[C@@H]2Oc3ncc(-c4ccc(C#N)cc4)cc3C(=O)N([C@@H](C)CO)C[C@H]2C)cc1,-1.74% (inactive),-0.24%,-0.855%
Cc1ccc(-c2cnc3c(c2)C(=O)N([C@H](C)CO)C[C@H](C)[C@@H](CN(C)S(C)(=O)=O)O3)cc1,2.09% (inactive),1.04%,1.43%
C[C@H](CO)N1C[C@H](C)[C@@H](CN(C)S(=O)(=O)c2ccc(Cl)cc2)Oc2ccc(NS(=O)(=O)c3cccs3)cc2CC1=O,-3.83% (inactive),-15.4%,2.4%
C[C@@H]1CN([C@H](C)CO)S(=O)(=O)c2ccc(C3=CCCC3)cc2O[C@H]1CN(C)Cc1ccccc1F,-1.53% (inactive),5.49%,-3.33%
Cc1ccc(CNC(=O)CC2Sc3ccccc3NC2=O)cc1 (configuration not stated),11.2% (inactive),14.1%,3.46%
COc1ccc(CNS(=O)(=O)c2ccc(-c3cnc(C4CC4)o3)cc2)cc1,-6.21% (inactive),-8.89%,-0.493%
O=C(COC(=O)CCCSc1nc2ccccc2[nH]1)Nc1ccc(Oc2ccccc2)cc1,-34.8% (inactive),-55%,0.945%
O=C(NC1CCC1)[C@@H]1[C@@H](CO)[C@@H]2Cn3c(ccc(/C=C/c4ccccc4)c3=O)[C@@H]2N1Cc1ccncc1,-9.73% (inactive),-7.87%,7.36%
O=C(c1ccccc1)N1CC(=O)N2[C@@H](CO)[C@H](c3ccc(C#CC4CC4)cc3)[C@@H]2C1,4.2% (inactive),0.601%,-2.44%
Cn1nc(-c2ccccc2)c2cc([N+](=O)[O-])ccc21,0.085% (inactive),1.86%,-0.696%
Cc1cccc(CNS(=O)(=O)c2ccc(-c3cnc(C4CC4)o3)cc2)c1,-28.7% (active),-23%,-6.22%
COc1cccc(CN(C)CC(=O)NCc2ccccc2Cl)c1OC,-25.4% (active),-20.5%,1.05%
CC12CCC(=O)C=C1CCC1C2C(O)CC2(C)C1CCC2(O)C(O)CO (configuration not stated),8.19% (inactive),4.56%,4.01%
C[C@H](CO)N1C[C@H](C)[C@H](CN(C)Cc2ccc(C(=O)Nc3ccccc3N)cc2)Oc2ccc(NC(=O)Nc3ccccc3)cc2CC1=O,-24.5% (inactive),-22.3%,1.58%
O=C(COC(=O)C1CCCO1)Nc1nc(-c2ccc(F)cc2)cs1 (configuration not stated),-5.81% (inactive),-14.9%,-1.04%
